Reference: PubChem BioAssay (NCATS)
Records with an inconclusive call do not appear. Unmarked numbers belong to inactive results. Active and inactive are the calls of the source. The call rests on the fitted dose curve; in most records, active means well fitted cell-killing curve with a large enough effect; inconclusive means small, poorly fitted or top-dose-only effect, or effect the other way; inactive means no such curve, though single readings can be large or run the other way.

test: Quantitative High-Throughput drug screen in 47 multiple myeloma cell lines against the NCATS MIPE library collection: RPMI8226_ATCC cell viability assay (AID 1919871); details: RPMI8226 myeloma viability, CellTiter-Glo ATP luminescence, 48 h; series mostly up to 45.8 µM; viability (% of control): at the top concentration; further: nearly all actives have a fitted effect of over 30% in size
Text: PI: Beverly A. Mock Ph.D.
Laboratory of Cancer Biology and Genetics,
Center for Cancer Research, National Cancer Institute,
National Institute of Health, Bethesda, Maryland
Drug resistance and disease progression are common in multiple myeloma (MM) patients, underscoring the need for new therapeutic combinations. […] We hypothesized that effective combinations would reduce MYC expression and enhance p16 activity. […] These preclinical data identify potentially useful drug combinations for evaluation in drug-resistant MM and reveal potential mechanisms of combined drug sensitivity.
Described herein is the primary MIPE qHTS used to cherrypick compounds. Validated compounds were then further tested for potential synergistic activiy.
[1] Peat TJ, Gaikwad SM, Dubois W, Gyabaah-Kessie N, Zhang S, Gorjifard S, Phyo Z, Andres M, Hughitt VK, Simpson RM, Miller MA, Girvin AT, Taylor A, Williams D, D'Antonio N, Zhang Y, Rajagopalan A, Flietner E, Wilson K, Zhang X, Shinn P, Klumpp-Thomas C, McKnight C, Itkin Z, Chen L, Kazandijian D, Zhang J, Michalowski AM, Simmons JK, Keats J, Thomas CJ, Mock BA. Drug combinations identified by high-throughput screening promote cell cycle transition and upregulate Smad pathways in myeloma. Cancer Lett. 2023 Aug 1;568:216284. doi: 10.1016/j.canlet.2023.216284. Epub 2023 Jun 24. PMID: 37356470; PMCID: PMC10408729.
SEQUENCE No. (e.g., 1, 2, 3, etc.); […] (e.g., Cells, Incubation, Reagent, etc.); VALUE and DESCRIPTION.
1; Cells; 5 uL; white, solid bottom 1536-well Greiner assay plate.
2; Compounds; 23 nL; Kalypsis pin tool (Wako USA) equipped with a 1536-well pin head to transfer to the assay plates.
3; Incubation; 48 hours; 37C incubation.
4; Reagent;5uL; CellTiter Glo (Promega).
5; Detector; 425V; Luminescence; Viewlux PerkinElmer.
NOTES (numbers refer to Sequence numbers above)
1. The cell-based screening methods employed in this study were like those previously published. Briefly, the corresponding myeloma cell lines were screened in 1,536-well plates with 500 cells, 5-uL per well for inhibition of cell viability (assessed by measuring ATP levels with CellTiterGlo).
2. NCATS MIPE 4.0 library of approved and investigational drugs were added using the Kalypsis pin tool. Wells treated with DMSO only for 100% viability and media only for 0% viability were used as controls.
3. The assay plates were covered and incubated for 48 hours in a 37C, 5% CO2 incubator with controlled humidity.
4. After 48 hours, CellTilter-GloTM luminescent substrate mix (Promega) reagent was added to the assay plate and plates we incubated for 5 min at room temperature.
5. Signal was measured as median relative luminescence units on a ViewLux (PerkinElmer) multiplate reader.
[1] Heske CM, Davis MI, Baumgart JT, Wilson K, Gormally MV, Chen L, Zhang X, Ceribelli M, Duveau DY, Guha R, Ferrer M, Arnaldez FI, Ji J, Tran HL, Zhang Y, Mendoza A, Helman LJ, Thomas CJ. Matrix Screen Identifies Synergistic Combination of PARP Inhibitors and Nicotinamide Phosphoribosyltransferase (NAMPT) Inhibitors in Ewing Sarcoma. Clin Cancer Res. 2017 Dec 1;23(23):7301-7311. doi: 10.1158/1078-0432.CCR-17-1121. Epub 2017 Sep 12. PMID: 28899971; PMCID: PMC6636827.
Potency means the concentration at half of the fitted maximal effect.

SMILES	Potency	viability (% of control) [%]
COc1cc(Nc2ncc(F)c(Nc3ccc4c(n3)NC(=O)C(C)(C)O4)n2)cc(OC)c1OC	4.18 µM (active)	–
CC#CCn1c(N2CCC[C@@H](N)C2)nc2c1c(=O)n(Cc1nc(C)c3ccccc3n1)c(=O)n2C	–	102
NC[C@@H]1O[C@@H](O[C@H]2[C@@H](O)[C@H](O[C@@H]3[C@@H](O)[C@@H](N)C[C@H](N)[C@H]3O[C@H]3O[C@H](CN)[C@@H](O)[C@@H](O)[C@H]3N)O[C@H]2CO)[C@H](N)[C@@H](O)[C@@H]1O	–	109
CCn1cc(C(=O)O)c(=O)c2ccc(C)nc21	–	115
O=c1cc(-c2ccccc2)oc2cc(O)cc(O)c12	–	119
CCC(CC)[C@H](NC(C)=O)[C@@H]1[C@H](O)[C@@H](C(=O)O)C[C@@H]1N=C(N)N	–	106
Cn1c(N2CCCCS2(=O)=O)nc(C(=O)NCc2ccc(F)cc2)c(O)c1=O	–	104
CC(C)C(C)C=CC(C)C1CCC2C3=CC=C4CC(O)CCC4(C)C3CCC21C (stereo not given)	–	119
Cc1c(O)cccc1C(=O)N[C@@H](CSc1ccccc1)[C@H](O)CN1C[C@H]2CCCC[C@@H]2C[C@@H]1C(=O)NC(C)(C)C	18.7 µM (active)	–
O=C(CCc1ccc(O)cc1)c1c(O)cc(O)cc1O[C@@H]1O[C@H](CO)[C@H](O)[C@H](O)[C@H]1O	–	69.9
CC1(C)CCC(CN2CCN(c3ccc(C(=O)NS(=O)(=O)c4ccc(NCC5CCOCC5)c([N+](=O)[O-])c4)c(Oc4cnc5[nH]ccc5c4)c3)CC2)=C(c2ccc(Cl)cc2)C1	14.8 µM (active)	–
CNC1CCC(N(Cc2cccc(-c3ccncc3)c2)C(=O)c2sc3c(F)ccc(F)c3c2Cl)CC1 (stereo not given)	18.7 µM (active)	–
CCCCCN(C)CCC(O)(P(=O)(O)O)P(=O)(O)O	–	116
OC[C@H]1O[C@@H](n2cnc3c2NC=NC[C@@H]3O)C[C@H]1O	–	118
C[N+]1(C)[C@@H]2CC(OC(=O)[C@H](CO)c3ccccc3)C[C@H]1[C@H]1O[C@@H]12 (stereo not given in full)	–	126
CC(C)OC(=O)CCCC=CC[C@@H]1[C@H](C=C[C@@H](O)COc2cccc(C(F)(F)F)c2)[C@H](O)C[C@@H]1O	10.5 µM (active)	–
NS(=O)(=O)c1ccc(NC2=CC(=O)c3ccccc3C2=O)cc1	–	109
Oc1ccc(C2CCN(c3ccnc4ccccc34)CC2)cc1O	16.6 µM (active)	–
CC[C@@H]1C=C(C)C[C@H](C)C[C@H](OC)[C@H]2O[C@@](O)(C(=O)C(=O)N3CCCC[C@@H]3C(=O)O[C@H](C(C)=C[C@@H]3CC[C@H](Cl)[C@H](OC)C3)[C@H](C)[C@@H](O)CC1=O)[C@H](C)C[C@H]2OC	18.7 µM (active)	–
CC1(C)CCC[C@@]2(C)[C@@H]1CC[C@@]1(C)OC(=O)C[C@H]21	2.09 µM (active)	–

SMILES	Potency	viability (% of control) [%]
O=C1c2ccccc2-[n+]2ccc3c([nH]c4ccccc43)c21	2.96 µM (active)	–
O=C1C(Cl)=C(NCCN2CCOCC2)C(=O)c2ncccc21	9.35 µM (active)	–
O=C(Nc1ccccc1-c1cn2c(CN3CCNCC3)csc2n1)c1cnc2ccccc2n1	20.9 µM (active)	–
Cc1nnc(C(C)C)n1C1C[C@H]2CC[C@@H](C1)N2CC[C@H](NC(=O)C1CCC(F)(F)CC1)c1ccccc1 (stereo not given in full)	–	139
Cc1ccc([C@@H]2O[C@H](CO)[C@@H](O)[C@H](O)[C@@H]2O)cc1Cc1ccc(-c2ccc(F)cc2)s1	–	96.3
O=C(NOCC(O)CO)c1cc(Br)c(F)c(F)c1Nc1ccc(I)cc1F (stereo not given)	–	75.4
Nc1ncnc2c1ncn2[C@@H]1O[C@@H](CO)[C@H](O)[C@H]1O	–	132
COc1ccc(-c2coc3cc(O)cc(O)c3c2=O)cc1	–	115
CCc1ccc(C=C2SC(=S)NC2=O)cc1	–	86.3
CN(C[C@@H]1COCCO1)S(=O)(=O)Nc1ccc2ccc3ncc(-c4cnn(C)c4)cc3c(=O)c2c1	16.6 µM (active)	–
NC(=O)c1cccc2[nH]c(-c3ccc([C@H]4CCCN4)cc3F)nc12	–	88.3
CO[C@H]1C=CC=C(C)C(=O)NC2=CC(=O)C(NCCN(C)C)=C(C[C@@H](C)C[C@H](OC)[C@@H](O)[C@@H](C)C=C(C)[C@@H]1OC(N)=O)C2=O	0.0469 µM (active)	–
O=c1cc(-c2ccccc2)oc2cc(O)c(O)c(O)c12	–	110
CC1(C)Cc2c(sc(NC(=S)NC(=O)c3ccccc3)c2C(=O)O)CO1	–	122
O=C(O)c1c(Cl)c(Cl)c(Cl)c(Cl)c1-c1c2cc(I)c(=O)c(I)c-2oc2c(I)c(O)c(I)cc12	9.35 µM (active)	–
COc1ccc(Cc2ccc(NC(N)=O)cc2)cc1-c1cccc(Cl)c1	–	92.6
CC(C)(C)COc1ccc(-n2cc(C(=O)O)cn2)cc1C#N	–	120
CC=CC[C@@H](C)C(=O)[C@H]1C(=O)N[C@@H](C(C)C)C(=O)N(C)CC(=O)N(C)[C@@H](CC(C)C)C(=O)N[C@@H](C(C)C)C(=O)N(C)[C@@H](CC(C)C)C(=O)N[C@@H](C)C(=O)N[C@H](C)C(=O)N(C)[C@@H](CC(C)C)C(=O)N(C)[C@@H](CC(C)C)C(=O)N(C)[C@@H](C(C)C)C(=O)N1C	13.2 µM (active)	–
N#C[C@H]1C[C@H]2C[C@@H]2N1C(=O)[C@@H](N)C12CC3CC(CC(O)(C3)C1)C2	–	99.3
CC(C)(C)C(=O)Oc1ccc2c(c1)nc(NC(=O)c1cccc([N+](=O)[O-])c1)n2CCCO	18.7 µM (active)	–
